# Reference: PubChem BioAssay (EPA / NIEHS)
# Several values for one entry are separate records, joined by “and”; a condition that tells them apart may be missing. Equal entries are not always repeated. A structure can be active in one record and inactive in another. Activity calls are given as the source filed them. Rule for the calls: active = hit-call score of the fitted dose curve at least 0.9, where 1 is the maximum; inactive = score below 0.9.
# Key:
# [1] = read-out: TIMP metallopeptidase inhibitor 2 (TIMP2), TIMP2 (gene 7077); assay: BSK_KF3CT_TIMP2: BioMAP Diversity Plus: KF3CT Assay for TIMP metallopeptidase inhibitor 2 (TIMP2) Biomarker Activity (AID 2283071); details: primary human keratinocytes with fibroblasts; actives raise or lower the signal
# Summary of the method: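 Co-culture of human primary keratinocytes and foreskin fibroblasts, measured 24 h after chemical dosing. TIMP-2 quantified by ELISA and fitted in both directions relative to DMSO. Cytotoxicity checked in parallel cultures by SRB total-protein staining.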
# [2] = read-out: Transforming growth factor beta 1 (TGFb1), TGFB1 (gene 7040); assay: BSK_KF3CT_TGFb1: BioMAP Diversity Plus: KF3CT Assay for Transforming growth factor beta 1 (TGFb1) Biomarker Activity (AID 2283072); details: primary human keratinocytes with fibroblasts; actives raise or lower the signal
# Summary of the method: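 Human keratinocyte/foreskin fibroblast co-culture; TGF-b1 measured by ELISA 24 h after dosing, fitted bidirectionally versus DMSO. Cytotoxicity checked in parallel cultures by total protein (SRB staining, 560 nm).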
# [3] = read-out: C-C motif chemokine 2 (Homo sapiens) (UniProt P13500); assay: BSK_KF3CT_MCP1: BioMAP Diversity Plus: KF3CT Assay for Monocyte Chemoattractant Protein 1 (MCP1/CCL2) Biomarker Activity (AID 2283073); details: primary human keratinocytes with fibroblasts; actives raise or lower the signal
# Summary of the method: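 Human keratinocyte–foreskin fibroblast co-culture; MCP-1 measured by ELISA 24 h after dosing. Bidirectional fit vs DMSO; cytotoxicity tracked by SRB total protein in parallel cultures.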
# [4] = read-out: Matrix Metallopeptidase 9 (MMP9), MMP9 (gene 4318); assay: BSK_KF3CT_MMP9: BioMAP Diversity Plus: KF3CT Assay for Matrix Metallopeptidase 9 (MMP9) Biomarker Activity (AID 2283074); details: primary human keratinocytes with fibroblasts; actives raise or lower the signal;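 for AC50: MMP9 protein level quantified by ELISA in the co-culture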
# Summary of the method: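 Human keratinocyte/foreskin fibroblast co-culture; compound added; 24 h; MMP-9 by ELISA; bidirectional fit vs DMSO baseline.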
# [5] = read-out: urokinase plasminogen activator (uPA), PLAU (gene 5328); assay: BSK_KF3CT_uPA: BioMAP Diversity Plus: KF3CT Assay for urokinase plasminogen activator (uPA) Biomarker Activity (AID 2283075); details: primary human keratinocytes with fibroblasts; actives raise or lower the signal
# Summary of the method: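 ELISA readout of uPA, analyzed for signal gain or loss relative to DMSO, from a human primary keratinocyte–foreskin fibroblast co-culture measured 24 h after chemical treatment.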
# [6] = read-out: CD40, CD40 (gene 958); assay: BSK_LPS_CD40: BioMAP Diversity Plus: LPS Assay for CD40 Biomarker Activity (AID 2283076); details: primary human HUVEC with PBMC; actives raise or lower the signal
# Summary of the method: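 HUVEC plus PBMC co-culture stimulated with LPS; CD40 quantified by ELISA 24 h after compound dosing. Fitting was bidirectional relative to DMSO. SRB staining of parallel cultures flagged overt cytotoxicity.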
# [7] = read-out: E-selectin (Homo sapiens) (UniProt P16581); assay: BSK_LPS_Eselectin: BioMAP Diversity Plus: LPS Assay for Eselectin Biomarker Activity (AID 2283077); details: primary human HUVEC with PBMC; actives raise or lower the signal
# Summary of the method: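 Human umbilical vein endothelial cells co-cultured with PBMC under LPS stimulation; cell-surface E-selectin measured by ELISA 24 h after dosing. Change in either direction versus DMSO, with SRB total-protein staining in parallel cultures for cytotoxicity.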
# [8] = read-out: Interleukin-8 (IL8), CXCL8 (gene 3576); assay: BSK_LPS_IL8: BioMAP Diversity Plus: LPS Assay for Interleukin-8 (IL8) Biomarker Activity (AID 2283078); details: primary human HUVEC with PBMC; actives raise or lower the signal
# Summary of the method: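 Human umbilical vein endothelial cells co-cultured with PBMC, LPS-stimulated, exposed to compound for 24 h. IL-8 quantified by ELISA; fitted in both directions against DMSO, with SRB total-protein staining of parallel cultures for cytotoxicity.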
# [9] = BSK_LPS_SRB: Viability Assessment in the BioMAP Diversity Plus: LPS Assay (AID 2283079); details: primary human HUVEC with PBMC;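 note: total protein by sulforhodamine B absorbance as a cytotoxicity measure; measured one day after compound addition; fitted in both directions against DMSO so loss or gain of signal counts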
# Summary of the method: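 Co-culture of human umbilical vein endothelial cells and PBMC, read 24 h after dosing. Total protein by 0.1% SRB staining after 10% TCA fixation, absorbance at 560 nm; bidirectional fit against DMSO.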
# [10] = read-out: Interleukin-1 alpha (IL1a), IL1A (gene 3552); assay: BSK_LPS_IL1a: BioMAP Diversity Plus: LPS Assay for Interleukin-1 alpha (IL1a) Biomarker Activity (AID 2283080); details: primary human HUVEC with PBMC; actives raise or lower the signal
# Summary of the method: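 Human umbilical vein endothelial cells co-cultured with PBMC and stimulated with LPS; IL-1a measured by ELISA 24 h after dosing. Bidirectional fitting against DMSO; cytotoxicity checked by SRB staining in parallel cultures.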
# Sequence of E-selectin (Homo sapiens) (P16581 whole entry, looked up): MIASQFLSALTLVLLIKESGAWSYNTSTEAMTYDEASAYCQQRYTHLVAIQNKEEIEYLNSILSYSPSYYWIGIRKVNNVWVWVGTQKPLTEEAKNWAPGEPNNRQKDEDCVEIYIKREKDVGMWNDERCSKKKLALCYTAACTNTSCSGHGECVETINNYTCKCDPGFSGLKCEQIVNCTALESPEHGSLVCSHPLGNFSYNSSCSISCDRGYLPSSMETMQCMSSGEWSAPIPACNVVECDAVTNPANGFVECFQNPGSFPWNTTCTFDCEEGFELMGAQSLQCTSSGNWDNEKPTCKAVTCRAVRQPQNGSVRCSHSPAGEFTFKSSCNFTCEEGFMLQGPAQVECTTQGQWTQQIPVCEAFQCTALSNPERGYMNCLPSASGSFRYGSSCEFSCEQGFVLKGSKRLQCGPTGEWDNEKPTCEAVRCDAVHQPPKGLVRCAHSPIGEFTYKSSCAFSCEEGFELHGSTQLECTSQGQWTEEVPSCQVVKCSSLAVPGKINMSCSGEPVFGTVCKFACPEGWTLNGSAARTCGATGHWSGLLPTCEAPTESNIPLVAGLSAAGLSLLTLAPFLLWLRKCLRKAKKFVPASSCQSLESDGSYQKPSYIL
SMILES,outcome [1],outcome [2],outcome [3],outcome [4],outcome [5],outcome [6],outcome [7],outcome [8],outcome [9],outcome [10],AC50 [1],AC50 [2],AC50 [3],AC50 [4],AC50 [5],AC50 [6],AC50 [7],AC50 [8],AC50 [9],AC50 [10]
COc1cc(OC)nc(NC(=O)NS(=O)(=O)c2ncccc2C(=O)N(C)C)n1,inactive,inactive,inactive,inactive,inactive,inactive,inactive,inactive,inactive,inactive,–,–,–,–,–,–,–,–,–,–
CCOP(=S)(OCC)SCCS(=O)(=O)CC,inactive,inactive,inactive,inactive,inactive,inactive,inactive,inactive,inactive,inactive,–,–,–,–,–,–,–,–,–,–
COC(=O)c1sccc1S(=O)(=O)NC(=O)Nc1nc(C)nc(OC)n1,inactive,inactive,inactive,inactive,inactive,inactive,inactive,inactive,inactive,inactive,–,–,–,–,–,–,–,–,–,–
CCC(=O)C(CC(C)N(C)C)(c1ccccc1)c1ccccc1 (stereo not given),inactive,inactive,inactive,inactive,inactive,inactive,inactive,inactive,inactive,inactive,–,–,–,–,–,–,–,–,–,–
CC(C)(C)c1cc(O)ccc1O,–,–,–,–,–,–,–,–,–,–,20 µM (active),20 µM (active),36 µM (active),29.5 µM (active),31.3 µM (active),5.75 µM (active),12.4 µM (active),13.1 µM (active),28.5 µM (active),14.5 µM (active)
O=C(Nc1ccc2[nH]ccc2c1)c1cc2cc(F)ccc2n1Cc1cccc(F)c1,–,–,–,–,–,–,–,–,–,–,7.19 µM (active),6.88 µM (active),6.52 µM (active),4.6 µM (active),8.64 µM (active),8.35 µM (active),12.4 µM (active),10.4 µM (active),13.2 µM (active),7.97 µM (active)
ClCC(Cl)CCl,inactive,inactive,inactive,inactive,inactive,inactive,inactive,inactive,inactive,inactive,–,–,–,–,–,–,–,–,–,–
NC(=O)O,inactive,inactive,inactive,inactive,inactive,inactive,inactive,inactive,inactive,inactive,–,–,–,–,–,–,–,–,–,–
CCSC(C)CC1CC(=O)C(C(CC)=NOC/C=C/Cl)=C(O)C1 (stereo not given),inactive,inactive,inactive,inactive,inactive,inactive,inactive,–,inactive,inactive,–,–,–,–,–,–,–,0.0903 µM (active),–,–
CC1(C)Cc2cccc(O)c2O1,inactive,inactive,inactive,inactive,inactive,inactive,inactive,inactive,inactive,inactive,–,–,–,–,–,–,–,–,–,–
O=C(O)C(F)(F)C(F)(F)C(F)(F)C(F)(F)C(F)(F)C(F)(F)C(F)(F)C(F)(F)C(F)(F)C(F)(F)F,–,–,–,–,–,inactive,inactive,inactive,inactive,inactive,9.27 µM (active) and 6.15 µM (active) and 6.13 µM (active),5.59 µM (active),7.51 µM (active) and 4.5 µM (active) and 4.55 µM (active),6.03 µM (active) and 3.85 µM (active) and 4.19 µM (active),9.7 µM (active) and 5.47 µM (active) and 5.16 µM (active),29.5 µM (active),–,33.8 µM (active) and 2.03 µM (active),34.8 µM (active),29.6 µM (active)
CC(C)CCCCCCOC(=O)c1ccccc1C(=O)OCCCCCCC(C)C,inactive,inactive,inactive,inactive,inactive,inactive,inactive,inactive,inactive,inactive,–,–,–,–,–,–,–,–,–,–
CC(C)(OO)c1ccccc1,inactive,inactive,inactive,inactive,inactive,inactive,inactive,inactive,inactive,inactive,–,–,–,–,–,–,–,–,–,–
O=[N+]([O-])c1ccc(O)c([N+](=O)[O-])c1,inactive,inactive,inactive,inactive,inactive,inactive,inactive,inactive,inactive,inactive,–,–,–,–,–,–,–,–,–,–
O=C(O)C(F)(F)C(F)(F)C(F)(F)C(F)(F)C(F)(F)C(F)(F)F,inactive,inactive,inactive,inactive,inactive,inactive,inactive,inactive,inactive,inactive,–,–,–,–,–,–,–,14.6 µM (active) and 30 µM (active),–,–
O=c1[nH]c(=O)[nH]c(=O)[nH]1,inactive,inactive,inactive,inactive,inactive,inactive,inactive,inactive,inactive,inactive,–,–,–,–,–,–,–,–,–,–
